# From PubChem BioAssay AID1159580 (chemical genetic matrix, 2015)
# Among all 5,500 compounds or so, about 2,000 (36%) were called active. Another 18% or so got no clear call; they are omitted. The list shows a part of the results. A number with no mark means an inactive call. No stated cut-off is given here; in the data, active means normalized growth mostly below about 0.91 (no sharp cut-off); inconclusive means no clear call, values can overlap the other calls; inactive means mostly above about 0.92.
# Experiment: chemical genetic growth profiling, strain panel (AID 1159580);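 further: tested at 20 µM; growth read once vehicle control cultures reached saturation at 30 °C; 1 = growth at the plate median or of vehicle wells; lower values mean less growth of the strain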
# Details: S. cerevisiae deletion strains, growth OD
compound,measurement,setting,value
c1ccc(N=Nc2ccc(Nc3ccccc3)cc2)cc1,normalized growth,"locus YAL013W, strain DEP1, hits give low values",0.916 (active)
same,normalized growth,"locus YBR229C, strain ROT2, hits give low values",0.823 (active)
same,normalized growth,"locus YCL061C, strain MRC1, hits give low values",0.89 (active)
same,normalized growth,"locus YDL101C, strain DUN1, hits give low values",0.977
same,normalized growth,"locus YDL134C, strain PPH21, hits give low values",0.825 (active)
same,normalized growth,"locus YDR150W, strain NUM1, hits give low values",0.906
same,normalized growth,"locus YEL061C, strain CIN8, hits give low values",0.74 (active)
same,normalized growth,"locus YGR078C, strain PAC10, hits give low values",0.897 (active)
same,normalized growth,"locus YGR229C, strain SMI1, hits give low values",0.984
same,normalized growth,"locus YHR030C, strain SLT2, hits give low values",0.57 (active)
same,normalized growth,"locus YHR087W, strain rtc3, hits give low values",0.751 (active)
same,normalized growth,"locus YJR043C, strain POL32, hits give low values",0.91 (active)
same,normalized growth,"locus YJR075W, strain HOC1, hits give low values",0.754 (active)
same,normalized growth,"locus YLR039C, strain RIC1, hits give low values",0.425 (active)
same,normalized growth,"locus YLR058C, strain SHM2 (second series), hits give low values",0.964
same,normalized growth,"locus YLR085C, strain ARP6, hits give low values",0.389 (active)
same,normalized growth,"locus YLR262C, strain YPT6, hits give low values",0.37 (active)
same,normalized growth,"locus YML094W, strain GIM5, hits give low values",0.812 (active)
same,normalized growth,"locus YMR219W, strain ESC1, hits give low values",0.92 (active)
same,normalized growth,"locus YMR263W, strain SAP30, hits give low values",0.9 (active)
same,normalized growth,"locus YMR307W, strain GAS1, hits give low values",0.405 (active)
same,normalized growth,"locus YNL128W, strain TEP1, hits give low values",0.913 (active)
same,normalized growth,"locus YNL153C, strain GIM3, hits give low values",0.914 (active)
same,normalized growth,"locus YNL298W, strain CLA4 (second series), hits give low values",0.79 (active)
same,normalized growth,"locus YNL322C, strain KRE1, hits give low values",1
same,normalized growth,"locus YNR030W, strain Alg12, hits give low values",0.737 (active)
same,normalized growth,"locus YPL055C, strain LGE1, hits give low values",0.626 (active)
same,normalized growth,"locus YPL241C, strain CIN2, hits give low values",0.75 (active)
same,normalized growth,"locus YPR135W, strain CTF4, hits give low values",0.748
